We go through 40 compounds from PubChem BioAssay.

For some of these results: Potency and affinity values are given separately. Records with an inconclusive call do not appear. The list shows a part of the results. A call without a number means that no potency is given here. The source made the active and inactive calls.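 The calls were made as follows, unless noted: active = signal-lowering compounds whose fitted half-maximal concentration is at or below twice the top tested dose in every run; inconclusive = runs disagree, flat 30 to 70% inhibition, or poor curve fit; inactive = the rest.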

One test can be described thus: DNA binders by acridine orange displacement, dose response, counter-screen for EWS/Fli inhibitor project, biochemical, fluorescence polarization, cherry-pick (AID 720586;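 active = fitted curve reaches a 35% signal fall AC35 below twice the sample's top valid tested dose, actives reach about 48 µM in these data; inactive = the rest, including activity in the rising direction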;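 also: lower polarization ratio signals compound binding to DNA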). The following applies: salmon sperm DNA acridine orange fluorescence polarization; series mostly up to 68 µM. Background: The purpose of a counterscreen is to sort out artefacts and off-target activity.
`CCC(C)Cn1c(O)cc2nn(-c3nc4ccccc4s3)c(=O)c-2c1C` (configuration not stated): the AC35 is 48.3 µM (active).

Take `Cc1ccc(C)c(S(=O)(=O)N2CCN(c3ncnc4sccc34)CC2)c1`: the AC35 result is “inactive”.

In the case of `COC(=O)C[C@@H]1CC[C@@H]2[C@H](COc3ccc(NC(=O)c4cccc(F)c4)cc3C(=O)N2C)O1`, the AC35 result is “inactive”.

`COc1ccc(OC)c(Cc2cnc3nc(N)nc(N)c3c2C)c1`: the AC35 entry was “inactive”.

For `COc1ccc(-c2nc3c(s2)CCc2onc(-c4ccc(OC)cc4)c2-3)cc1`, the AC35 entry was “inactive”.

For `Cc1ccc(S(=O)(=O)Nc2ccc3c(c2)C(=O)N([C@@H](C)CO)C[C@@H](C)[C@@H](CN(C)Cc2ccc(C(=O)Nc4ccccc4N)cc2)O3)cc1`, the AC35 entry was “inactive”.

In the case of `CCn1c(/C=N/NC(=O)c2ccc(OC)cc2)nc2ccccc21`, the AC35 entry is “inactive”.

With `N#C[C@@H]1[C@H](c2ccc(C#Cc3cccc(F)c3)cc2)[C@@H](CO)N1C(=O)C1CCCC1`, the AC35 entry was “inactive”.

Take `C(=N\Nc1ccc2ccccc2n1)/c1ccc2c(c1)OCO2`: the AC35 result was “inactive”.

Take `C[C@H]1CN([C@@H](C)CO)C(=O)Cc2cc(NC(=O)C3CC3)ccc2O[C@H]1CN(C)S(=O)(=O)c1ccc(Cl)cc1`: the AC35 entry was “inactive”.

In the case of `CN(CCO)c1ccc(/C=N/Nc2nncc3ccccc23)cc1`, the AC35 result is “inactive”.

Consider `Cc1noc(C)c1NC(=O)Nc1ccc2c(c1)CC(=O)N([C@@H](C)CO)C[C@@H](C)[C@@H](CN(C)Cc1ccc(Cl)c(Cl)c1)O2`, for which the AC35 entry is “inactive”.

`COc1ccc(Nc2ncnc3ccc(Br)cc23)c(OC)c1`: the AC35 entry was “inactive”.

For `OCCN1CCN(C(=S)c2ccc(-c3ccccc3)cc2)CC1`, the AC35 entry was “inactive”.

A short description of a further test: inhibitors of CMV-promoter luciferase reporter, dose response, counter-screen for Pax8 inhibitor project, cell-based, HEK293, luminescence, dry powder (AID 743020).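 Also: HEK293 cells stably expressing the CMV luciferase reporter.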 The following applies: SteadyGlo luminescence, 24 h; series mostly up to 35 µM.
For the compound `S=c1sc2c(Cl)ncnc2n1-c1ccccc1`, the call was inactive.

Take `Cn1ncc2c(O/N=C(\N)c3ccc(C(F)(F)F)cc3)ncnc21`: the compound was called inactive.

As to `COc1ccccc1C(=O)Nc1nc2ccccc2[nH]1`, the call was inactive.

Turning to `Nc1nc(=S)c2[nH]cnc2[nH]1`, the outcome was inactive.

Regarding `COc1ccc(NC(=O)c2c(Nc3ccccc3)sc(C(=O)c3ccc(F)cc3)c2N)cc1`, the outcome was inactive.

As for `O=C(CCl)N(Cc1ccccc1)c1ccccc1`, the result was inactive.

Regarding `CCOC(=O)c1c(C)[nH]c2c1-c1ccccc1C(=O)C2=O`, the compound was called inactive.

Turning to `COc1ccc(-c2nc3c(c(SCC(=O)Nc4cccc(O)c4)n2)Cc2c(CO)cnc(C)c2O3)cc1`, the compound was called inactive.

For the compound `CCN(CC)S(=O)(=O)c1cc(NC(=O)Cn2ncc(Cl)c(Cl)c2=O)ccc1C`, the compound was classed as inactive.

On to `C(=Cc1cnc2ccccc2n1)c1ccc2c(c1)OCO2`, for which the compound was classed as inactive.

Regarding `CCOc1ccc(C(CN2CCOCC2)C(C)=O)cc1OC` (configuration not stated), the compound was called inactive.

For the compound `COc1ccc(/C=N/NC(=O)c2[nH]c3ccc(Br)cc3c2-c2ccccc2)cc1`, the result was inactive.

On to `O=C(NC1CCCCC1)C(c1cccnc1)N(C(=O)CCl)c1ccc(F)cc1` (configuration not stated), for which the outcome was inactive.

`Cc1cccc(N(Cc2cc(=O)[nH]c3ccccc23)C(=O)CCl)c1`: the compound was called inactive.

As to `COCCn1c(C)cc(C2=NNC(=NC3CC3)SC2)c1C`, the call was inactive.

For the compound `Cc1ccc(Cl)cc1N1CCN(C(=O)c2noc(C)c2[N+](=O)[O-])CC1`, the compound was called inactive.

As for `O=C(NC12CC3CC(CC(C3)C1)C2)c1ccc([N+](=O)[O-])o1`, the compound was classed as inactive.

For `COc1ccc(F)cc1-c1cc(NC=O)c2ncc(-c3cc(OC)c(OC)c(OC)c3)n2c1`, the call was inactive.

As to `COC(=O)[C@]12CCCCC=C1N(Cc1ccc(Cl)cc1Cl)C(=O)[C@H](CC(=O)N1CCN(C(=O)c3ccco3)CC1)C2`, the result was inactive.

`O=C(NCc1cc(C(F)(F)F)ccc1Cl)c1cccc2c1C(=O)c1ccc(N3CCC(N4CCCCC4)CC3)cc1S2(=O)=O`: the compound was classed as inactive.

`CCOc1ccc(C(=O)C(CCC(CN(C)C)C(=O)c2ccc(OCC)cc2)CN(C)C)cc1` (configuration not stated): the call was inactive.

For the compound `CCc1cc(-c2n[nH]c(C)c2-c2nc3ccccc3n2C)c(O)cc1O`, the call was inactive.

Take `Cc1ccc(NC(=O)CN(C)C(=O)Cn2ncc(Cl)c(Cl)c2=O)cc1`: the compound was called inactive.

For `O=C(Nc1ccc(N2CCN(C(=O)c3ccccc3)CC2)cc1)c1ccc([N+](=O)[O-])o1`, the compound was called inactive.

Consider `COc1cc(OC)c2c(-c3cccc(-c4ccc(OC)c(F)c4)c3)cc(=O)oc2c1`, for which the compound was called inactive.

`Cc1cnc(NC(=O)c2ccc3c(c2)OCCO3)s1`: the outcome was inactive.

The nature of a further test: non-specific cell cytotoxicity, dose response, cytotoxicity control for PAX8 inhibitor project, plate reader, dry powder samples (AID 743021; call rule not given here). Particulars: cell line, non-specific cytotoxicity counter-screen; series mostly up to 35 µM.
Take `COc1ccc(NC(=O)c2c(Nc3ccccc3)sc(C(=O)c3ccc(F)cc3)c2N)cc1`: the compound was classed as inactive.

With `COc1ccc(-c2nc3c(c(SCC(=O)Nc4cccc(O)c4)n2)Cc2c(CO)cnc(C)c2O3)cc1`, the call was inactive.

With `CCN(CC)S(=O)(=O)c1cc(NC(=O)Cn2ncc(Cl)c(Cl)c2=O)ccc1C`, the compound was classed as inactive.

Take `CCOc1ccc(C(CN2CCOCC2)C(C)=O)cc1OC` (configuration not stated): the compound was classed as inactive.

On to `COc1ccc(/C=N/NC(=O)c2[nH]c3ccc(Br)cc3c2-c2ccccc2)cc1`, for which the outcome was inactive.

On to `O=C(NC12CC3CC(CC(C3)C1)C2)c1ccc([N+](=O)[O-])o1`, for which the compound was classed as inactive.

For `COc1ccc(F)cc1-c1cc(NC=O)c2ncc(-c3cc(OC)c(OC)c(OC)c3)n2c1`, the compound was called inactive.

Regarding `COC(=O)[C@]12CCCCC=C1N(Cc1ccc(Cl)cc1Cl)C(=O)[C@H](CC(=O)N1CCN(C(=O)c3ccco3)CC1)C2`, the compound was called inactive.

Take `CCc1cc(-c2n[nH]c(C)c2-c2nc3ccccc3n2C)c(O)cc1O`: the result was inactive.

`Cc1ccc(NC(=O)CN(C)C(=O)Cn2ncc(Cl)c(Cl)c2=O)cc1`: the call was inactive.

Regarding `O=C(Nc1ccc(N2CCN(C(=O)c3ccccc3)CC2)cc1)c1ccc([N+](=O)[O-])o1`, the compound was classed as inactive.

With `COc1cc(OC)c2c(-c3cccc(-c4ccc(OC)c(F)c4)c3)cc(=O)oc2c1`, the outcome was inactive.
